Data as given in the supplement of paper PMC6555819.

Tests used:
Experiment in all cases: PBM binding z-score (relative to random genomic background probes); higher = stronger binding; sequences stand for … in GC…GCGATTGACAGCGTAGAATGAAGG
[1] = system: RARb homodimer (NR concentration 270 nM)
Outline: (§1)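 Random background probes are the reference for binding z-scores. These scores derive from regression-normalized fluorescence on custom Agilent 4×180K protein-binding microarrays incubated 1 h with ligand-free nuclear receptor dimers. Binding was detected with antibodies against each partner (one per run).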

[2] = system: RARg:RXRa (NR concentration 270 nM, RXRa partner concentration 90 nM)
Outline: as §1

[3] = system: RARg homodimer (NR concentration 270 nM)
Outline: as §1

[4] = system: RXRa DBDmut IVT, anti-RXR (DBD mutation: RXRa K156A/R161A, NR concentration 90 nM)
Outline: as §1

[5] = system: RXRa homodimer (NR concentration 180 nM)
Outline: as §1

[6] = system: THRa:RXRa (NR concentration 90 nM, RXRa partner concentration 90 nM)
Outline: as §1

[7] = system: THRa homodimer (NR concentration 90 nM)
Outline: as §1

[8] = system: VDR:RXRa (NR concentration 270 nM, RXRa partner concentration 90 nM)
Outline: as §1

[9] = system: VDR homodimer (NR concentration 270 nM)
Outline: as §1

Row | Sequence | PBM binding z-score [1] | PBM binding z-score [2] | PBM binding z-score [3] | PBM binding z-score [4] | PBM binding z-score [5] | PBM binding z-score [6] | PBM binding z-score [7] | PBM binding z-score [8] | PBM binding z-score [9]
1 | TCTTCTAGATCAAGCAGGTTAAGAAAGCCTGAGT | 0.111 | 0.248 | -0.0717 | 0.841 | 0.526 | 0.295 | -0.392 | 0.623 | 0.0619
2 | ACTAGCAGCCCAAGTTTGGGTCACTCAAACAAAG | 1.74 | 0.618 | 0.518 | -0.56 | 0.612 | 2.1 | 1.15 | 0.327 | -0.0283
3 | CCTAGCAGGCCAATCTGGGCCACTCAAGGCTTGA | -0.384 | -0.481 | -0.168 | -0.177 | -0.923 | 1.24 | -0.893 | -0.783 | -1.12
4 | CGAACTAGGTCATTGACCGGACAGTGAATAGTAA | 2.74 | 4.42 | 4.59 | 2.25 | 2.82 | 2.57 | 0.878 | 1.96 | 1.18
5 | AATCAAAGTTCACTAGGTAACGTAAGATTCAGCT | 3.41 | 4.44 | 4.91 | 4.32 | 3.38 | 2.02 | 0.0511 | 3.91 | 3.46
6 | TATACAGGGTGAAAGGCCAGAGTACGAATGTCGA | 1.29 | 1.67 | 1.69 | -0.111 | 2.07 | 1.18 | -0.0839 | 0.682 | 0.653
7 | CATACAGGGTCAGCTAGGCAAGAGTAGGGACGGC | 2.9 | 4.17 | 4.1 | 1.22 | 4.03 | 2.94 | 1 | 2.53 | 0.693
8 | TGCATGAGGTTAAAGATCAGGGAACGTGGCGTCG | 1.02 | 2.55 | 1.33 | 1.43 | 3.68 | 2.71 | 0.949 | 2.1 | 1.11
9 | TCATATAGGTAATACAGGTGAAAGTCGGCATCTA | 0.693 | 0.799 | 0.796 | 1.54 | 1.44 | 1.1 | 0.471 | 1.31 | -0.0243
10 | AATACAGGGTCATCGTAGGCCAGAATACGCACAG | 3.68 | 5.69 | 5.13 | 3.5 | 6.42 | 4.4 | 1.5 | 5.15 | 3.25
11 | CCTTACGGGTCATGGTTATAGCACGGGTGGTACG | 3.03 | 4.4 | 3.82 | 0.187 | 4.81 | 2.67 | -0.082 | 3.23 | 0.582
12 | AGAACGAGGACACGCTGAGTTGATAGCAGAGTAG | 0.357 | 0.807 | 1.74 | 0.835 | -0.00543 | 3.15 | 2.29 | 0.161 | 1.14
13 | ATATGGAGGTTACATCCGGGTCATTCAGGCTATG | 3.23 | 4.87 | 2.66 | 1.17 | 4.23 | 4.11 | 2.74 | 5.05 | 3.3
14 | CTCGAAAGGTCGTGCTCAGGTGAGAATACCAAAC | 2.73 | 5.24 | 4.09 | 2.05 | 4.93 | 4.12 | 1.14 | 3.39 | 0.913
15 | CCTACTGGGCCATGCAGAGGTCATTGATCATATG | 3.99 | 4.29 | 2.87 | 0.291 | 3.81 | 3.05 | 1.12 | 3.86 | 3.36
16 | CCTTACGGTTCACTCCAGGTTATAGCATCGGAGT | 1.62 | 1.48 | 0.86 | 3.44 | 1.89 | 4.66 | 1.33 | 3.4 | 3.65
17 | TCATATAGGTAAACAGGAGAAAGTCCGTAAGTTA | -0.0173 | 0.0941 | 0.0897 | 1.4 | 0.771 | 0.0424 | -0.0606 | 0.716 | 0.309
18 | CCTACTGGGCCACGAAAGGTCGTTGATTCAGTGA | 2.27 | 1.65 | 1.29 | -0.0734 | 2.09 | 2.26 | -0.153 | 1.74 | 0.759
19 | GCTGCTAGGTCAACTGATGGTCTGCTAAAGCTCG | 3.12 | 4.34 | 4.87 | 1.78 | 2.91 | 2.83 | 1.02 | 1.29 | -0.264
20 | CAAACTAGGTCAAGGTGAAAGTCGGTTTGTGCCA | 3.45 | 3.81 | 4.95 | 1.61 | 2.82 | 3.49 | 2.52 | 2.1 | 0.978
21 | GATACAGGTTCAGCTAGAGGCCAGAGTATGGAAA | 1.13 | 4.48 | 1.11 | 3.05 | 1.33 | 1.16 | -0.412 | 2.28 | 2.29
22 | TTGAGTAGGTTAGGGGCATTCAGAATGGCGTCGA | 1.7 | 0.491 | 0.689 | 0.378 | 0.569 | 1.14 | 1.29 | 0.889 | 1.51
23 | ATCGAGAGGTCGACGAGGTGAGTATACACCGTTT | 1.94 | 3.1 | 2.85 | 1.07 | 3.46 | 3.58 | 0.777 | 4.87 | 1.52
24 | ATCGAATGGTCGACGAGGTGAGTATACACCGTTT | -0.00631 | 0.294 | 0.526 | -0.27 | 0.305 | 1.03 | 0.408 | 0.0601 | -0.381
25 | TCATATAGGTAAAAGGTGTAAGTCGGTGTGGTAA | 0.36 | 0.32 | 0.0311 | 1.55 | 0.644 | 0.0897 | -0.167 | 0.727 | 0.313
26 | GCTATTAGTTGAAAGGGCGACCGAATGATTCTCG | 0.767 | 0.148 | 0.219 | 0.775 | 0.22 | -0.155 | -0.468 | -0.17 | 0.16

Row | Sequence | PBM binding z-score [1] | PBM binding z-score [2] | PBM binding z-score [3] | PBM binding z-score [4] | PBM binding z-score [5] | PBM binding z-score [6] | PBM binding z-score [7] | PBM binding z-score [8] | PBM binding z-score [9]
27 | TTACCAAGGTGAGCGGAGGTCGTTGATCCAACTC | 1.72 | 1.31 | 1.18 | -0.227 | 1.44 | 3.73 | 0.656 | 3.36 | 0.886
28 | GGAACGAGGGCAAAGTTGACAGCATCTGTCGACG | 1.58 | 2.77 | 2.16 | 2.56 | 2.76 | 1.67 | -0.266 | 1.6 | 1.24
29 | CAAACTAGGTCAAAGGTCAAATTCGAGCCAACCA | 4.86 | 8.92 | 7.49 | 3.06 | 10.2 | 4.77 | 1.67 | 6.75 | 3.08
30 | CCTCGGAGGACAACAGGAGCTCAGAGCTGCCAGA | -0.211 | 0.18 | 0.813 | 0.0828 | -0.62 | 0.178 | -0.484 | -0.533 | -0.365
31 | CAAACTAGGTCAAGGTTAAAGTCGGTTTGTGCCA | 3.76 | 4.29 | 5.18 | 1.95 | 3.67 | 3.56 | 1.82 | 3.2 | 1.79
32 | CCTCGGAGGACAGAAGCTCAGAGCTGTCCGCTTT | -0.763 | -0.638 | -0.103 | -0.29 | -0.985 | -0.606 | -1.12 | -0.941 | -0.819
33 | TCTAGTTGGTCAAAGGGCACACACTCGAAATGCG | 2.36 | 2.72 | 1.97 | 0.876 | 2.62 | 1.12 | -0.0377 | 1.78 | 0.575
34 | ATCTCTAGGTAAAGATAGCTCAGTGAATGCAAAT | -0.409 | 0.141 | 0.459 | -0.409 | -0.19 | -0.00233 | -0.226 |  | -0.379
35 | ATCTCTAGGTAACAAGTTCATTGAAAGAGAGGAC | 2.29 | 2.04 | 1.72 | 2.49 | 1.8 | 2.14 | 1.24 | 3.84 | 5.08
36 | TCGAGTAGGTTAGGGGCAATCAGAATGGCGTCGA | 0.79 | 0.398 | 0.315 | 0.12 | 0.782 | 0.826 | 0.262 | 0.363 | 0.267
37 | CCAGACAGATGAAAGGTAACTCAGTCTGGTACGC | 0.123 | 0.253 | 0.272 | -0.0479 | 0.612 | 0.108 | -0.299 | 0.208 | 0.123
38 | ATATGTAGGTTCAGGGTCATTCAGGTTGGTTCGC | 3.58 | 4.1 | 3.01 | 3.37 | 5.25 | 3.92 | 3.36 | 6.03 | 6.06
39 | TAGCCTAGGTCATGCGGGCTAGTATAGTGTCGGC | 2.99 | 3.77 | 3.75 | 0.197 | 2.92 | 3.15 | 0.88 | 2.11 | 0.2
40 | CCGAGTAGGTTATGGGGCATTCAGGCAACGGTGA | 1.08 | 0.469 | 0.552 | 0.0295 | 0.728 | 0.503 | 0.317 | -0.0737 | -0.196
41 | ATATGTAGGTTAGCTGGGGACATTCAGACTAGGC | 1.29 | 0.981 | 1.34 | 0.879 | 0.737 | 4.93 | 2.11 |  | 1.3
42 | GCTAGTTGGTCAGTAAAAGGTCAAACACCGGTCG | 5.05 | 5.65 | 4.86 | 0.64 | 5.59 | 3.51 | 1.2 | 4.29 | 1.98
43 | TTACCAAGCTGAAAGGTCGTTGATGCACGCCTTG | 1.45 | 1.06 | 0.528 | -0.0422 | 2.04 | 0.936 | -0.608 | 1.07 | 0.539
44 | AGACCAAGGTGATCGTGAGGTCGTTGATACTAAC | 1.51 | 1.99 | 0.635 | 0.408 | 1.37 | 3.4 | 2.04 | 3.12 | 2.56
45 | GCTAGCAGGCCCTTTGGGTCACTCAATGACGGGC | 1.29 | 0.49 | 0.718 | -0.714 | 0.498 | 1.67 | 0.25 | -0.206 | -0.37
46 | CCTACTGGGCCATCAGGTCATTCATATCAACGTT | 2.53 | 1.94 | 1.92 | 0.469 | 1.3 | 3.03 | 3.02 | 1.67 | 2.34
47 | GAAACAGGGTCAAGGCCAGAGTACGCGTATTGAT | 4.02 | 5.52 | 5.06 | 2.9 | 6.17 | 3.85 | 1.44 | 4.6 | 2.56
48 | AATACAGCGTCACTAGGCCAGAGTAGGTACGAAT | -0.144 | -0.145 | 0.173 | -0.271 | -0.094 | -0.216 | -0.342 | -0.29 | -0.308
49 | CGTACTAGGTCATCCAGGACAGTGAATACATTGA | 3.35 | 3.73 | 4.47 | 2.15 | 2.67 | 3.76 | 2.4 | 4.32 | 1.81
50 | CCGAGTAGGTTATGGGGCATTCACGCAACGGTGA | 0.898 | 0.542 | 0.597 | -0.117 | 0.816 | 0.155 | -0.0267 | -0.0125 | 0.416
51 | ATATGTAGGTTTGCTGGGGTCATTCAGACTAGGC | 3.3 | 3.6 | 2.31 | 2.62 | 4.91 | 4.29 | 3.2 | 5.56 | 5.58
52 | CCTCGGAGGACAGAAGGACAGAGCTGTCCGCTTT | 0.278 | -0.0569 | 0.674 | -0.277 | -0.555 | 0.672 | -0.622 | -0.413 | -0.357
